# D1 PAM – enhances dopamine response at the human D1 receptor; P21728; HEK293 TREx D1 cells, calcium flux, dopamine EC20 potentiation; potentiation, % at 10 µM; hit rate 0.036% among 360,000; in the data active = potentiation above about 30%; also: 0% is about no effect
# D1 antagonist – antagonists of human D1 dopamine receptor. P21728. HEK293 TREx D1 cells, calcium flux, dopamine EC80; stronger effect = lower value. activity change, negative = inhibition, % at 10 µM. hit rate 3.2% among 360,000. AID 504652; in the data active = activity change below about -30%; also: % is scaled to controls: 0 for no effect and ±100 for the full control effect
#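 HEK293 T-REx cells expressing inducible, force-coupled D1 receptor; no-wash Ca dye, 30–90 min RT. Cmpd → 180 s read at 1 Hz → EC80 DA → 180 s read.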
# D1 ag – human D1 receptor agonism. HEK293 T-REx D1 cells, calcium flux, agonist mode. activation, % at 2 µM. hit rate 1% among 360,000; also: 0% is about no effect
#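 Agonism was scored from calcium flux recorded over 180 s (1 read/s) after pintool compound addition, following a 10-cycle baseline. Cells were inducible force-coupled HEK293 TREx D1, plated overnight at 30 C and loaded with no-wash calcium dye.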
# TRHR enhancer-1 – TRH receptor (human) allosteric enhancement. P34981. TRHR cells, fluo-8 calcium fluorescence, EC20 TRH enhancement. enhancement, % at 2 µM. hit rate 0.66% among 360,000. AID 493056; in the data active = enhancement above about 30%; also: 0% is about no effect
# Target sequence (P34981 whole entry, looked up): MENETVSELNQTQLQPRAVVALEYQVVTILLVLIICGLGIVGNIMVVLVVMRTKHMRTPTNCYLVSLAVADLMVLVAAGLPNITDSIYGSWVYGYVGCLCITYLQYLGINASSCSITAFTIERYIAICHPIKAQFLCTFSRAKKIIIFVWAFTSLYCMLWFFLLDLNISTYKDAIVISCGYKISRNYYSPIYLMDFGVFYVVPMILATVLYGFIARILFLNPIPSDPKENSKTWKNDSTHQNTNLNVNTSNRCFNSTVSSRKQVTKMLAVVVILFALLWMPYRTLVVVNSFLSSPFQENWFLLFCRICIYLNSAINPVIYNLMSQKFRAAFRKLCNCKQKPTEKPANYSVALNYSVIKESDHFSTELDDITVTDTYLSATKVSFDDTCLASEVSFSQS
#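 TRHR-expressing cells loaded with fluo-8 calcium dye were read kinetically (ex 480/em 530) during compound addition, then stimulated with an EC20 of TRH (10 nM final). Enhancement of the Gq-mediated intracellular calcium response was scored.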
# TRHR agonist-1 – TRH receptor (human) agonism; TRHR cells, calcium flux fluo-8, FDSS agonist mode; P34981; activation, % at 2 µM; hit rate 0.18% among 360,000; AID 493084; also: 0% is about no effect
#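 Fluo-8-loaded TRHR cells; 10 s baseline, compound added, kinetic Ca2+ fluorescence read 1/s, agonist mode.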
# TRHR enhancer-2 – confirmation of human TRH receptor allosteric enhancers. 970 tested, under 10 active. activity change, negative = inhibition, % at 46.1 µM. AID 493076. shares compounds with TRHR enhancer-1. TRH receptor cell assay, enhancer confirmation qHTS; active = well fitted curve in the direction sought with a large enough effect; inconclusive = small, poorly fitted or top-dose-only effect, or another doubt; inactive = no such curve, though single readings can be large; an effect the other way counts as inactive or inconclusive;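 also: compound effect scored on response to added TRH at EC20 of 10 nM; 0% is about no effect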
# TRHR agonist-2 – confirmation of human TRH receptor agonists; shares compounds with TRHR enhancer-1; AID 493078; hit rate 8% among 970; TRHR-expressing cells, agonist activation read-out; Potency, µM (series often up to 46.1 µM), without a hit: at the top dose activation, most hits filed as activators; active = well fitted curve in the direction sought with a large enough effect; inconclusive = small, poorly fitted or top-dose-only effect, or another doubt; inactive = no such curve, though single readings can be large; an effect the other way counts as inactive or inconclusive; also: potency is read from the fitted curve at half-maximal effect; 0% is about no effect; nearly all actives have a fitted effect of over 75% in size
# Starred values were filed as active, the others as inactive; ? = inconclusive; nt = no result shown. An excerpt weighted towards active compounds, which were near 4.7% of everything screened. Rule as the data show it, unless noted: active = activation above about 30%; inactive = the rest.
SMILES,D1 PAM,D1 antagonist,D1 ag,TRHR enhancer-1,TRHR agonist-1,TRHR enhancer-2,TRHR agonist-2
CCCC(=O)NCCCc1nc2ccccc2n1C(C)C,-11.7,-24.4,0.8,46.7*,-0.1,-1.5,1.3%
COc1ccc(C(=O)NC2CC2)cc1OC1CCN(C(C)CSC)CC1 (stereo not drawn),-13.2,-22.3,2.7,2.1,26.4,-5.3,5.5%
Cc1cccc(S(=O)(=O)Nc2nc3ccccc3nc2Nc2ccc3c(c2)OCO3)c1,-5.8,-11.3,20.4,44.4*,0.1,-9.9,2.5%
COC(=O)c1c(C(=O)c2ccc(Br)cc2)n(C)c2ccccc12,-2.8,13.2,5.6,-4.0,-1.1,nt,nt
COc1cccc2c1-c1c(O)cccc1C2=O,1.8,-2.5,6.5,-3.4,1.6,nt,nt
O=C(N/N=C/c1c(O)ccc2ccccc12)c1ccc(Br)o1,22.7,-1.9,97.4*,3.8,50.8*,1.1,18.4µM*
COc1cccc(NC(=O)c2ccc(CN3CCN(c4ccccc4)CC3)cc2)c1,1.3,6.1,-0.3,2.7,0.4,nt,nt
CCCCC(=O)N(c1ccc(C(=O)O)cc1)c1nc(-c2ccc(Cl)cc2)c(CC)s1,-3.0,-7.9,1.4,62.7*,-0.2,-16.5,?
Cc1c(C(=O)NCc2ccccc2Cl)sc2nc[nH]c(=O)c12,-4.2,-20.2,0.2,0.8,-0.1,nt,nt
Fc1ccc(C2CC(c3ccc(F)cc3)n3ncnc3N2)cc1 (stereo not drawn),2.5,1.0,1.5,12.4,1.1,nt,nt
O=C(Nc1ccc([N+](=O)[O-])cc1)c1nc[nH]c1C(=O)NC1CCCCC1,-4.5,-8.9,2.3,6.8,42.6*,3.9,-0.7%
COC(=O)Cc1c(O)ccn(CCc2ccccc2)c1=O,15.1,1.0,1.6,51.5*,1.6,1.5,5.3%
COc1cc(/C=C(\C#N)C(=O)NCCc2ccccc2)cc(OC)c1O,2.3,15.9,72.7*,11.7,56.0*,6.8,20.6µM*
COc1ccc(OC)c(C(c2c(C)[nH][nH]c2=O)c2c(C)[nH][nH]c2=O)c1,-9.1,-19.9,0.3,49.7*,0.8,-1.2,1.3%
CCN(CC)c1ccc(CN2CCC(C(=O)NCc3ccc(C)cc3)CC2)cc1,-2.5,-7.4,6.6,44.8*,-0.4,9.2,2.2%
COc1ccc(-c2nc3cc(C)ccn3c2NC(=O)c2c(F)cccc2Cl)cc1,3.3,12.0,3.2,56.4*,1.8,?,5.2%
Cc1ccc(NC(=O)Cc2noc3ccccc23)cc1,-1.0,-0.4,1.9,1.5,0.3,nt,nt
C/C(=N/Nc1ccc([N+](=O)[O-])cc1)c1c[nH]c2ccccc12,-7.9,-33.2*,83.5*,-0.4,34.9*,-4.4,?
Cc1ccc(/C=C/c2nc3ccccc3[nH]2)o1,-5.3,2.1,0.4,45.6*,1.3,?,7.6%
CCOc1ccc(CC2c3cc(OCC)c(OCC)cc3CCN2C(=O)c2cc(OC)c(OC)c(OC)c2)cc1OCC (stereo not drawn),-7.5,6.2,4.5,0.8,-0.8,nt,nt
COc1ccccc1CNC(=O)N1CCN(S(=O)(=O)c2ccc(C)cc2)CC1,7.4,-8.7,5.0,42.4*,-0.8,-8.8,-0.5%
COc1cc(-c2noc(-c3cc(C)[nH]n3)n2)cc(OC)c1OC,3.0,-9.4,1.8,-0.1,0.6,nt,nt
COC(=O)N/N=C/C1=CCC2CC1C2(C)C (stereo not drawn),-3.6,1.9,1.4,3.9,1.3,nt,nt
CCCCn1nnnc1SCC(=O)Nc1ccc(N(C)C)cc1,-4.0,14.8,0.8,53.7*,0.1,-2.3,1.3%
Clc1ccc(Oc2cnns2)cc1Cl,-7.8,-3.6,4.4,44.3*,0.3,6.3,0.9%
SMILES,D1 PAM,D1 antagonist,D1 ag,TRHR enhancer-1,TRHR agonist-1,TRHR enhancer-2,TRHR agonist-2
CN(CCc1nc2ccccc2[nH]1)Cc1nc(CC2CC2)no1,-2.5,3.5,-0.1,-0.5,-0.2,nt,nt
O=C(Cn1c(=O)n(-c2ccccc2)c(=O)c2c3c(sc21)CCCC3)Nc1cccc(F)c1,0.9,6.3,2.4,10.7,0.5,nt,nt
CCOc1ccc(Nc2cc(C(=O)NCc3ccccc3Cl)c3ccccc3n2)cc1,1.7,-10.4,-0.8,-3.0,0.1,nt,nt
COc1cc(C(=O)N2CCC(c3nc4ccccc4o3)CC2)cc(OC)c1OC,0.3,3.8,-2.7,-0.1,0.2,nt,nt
CCOc1ccc(NC(=O)Cn2cnc3nc4c(cc3c2=O)CCCC4)cc1,0.8,12.5,-0.4,-0.3,-0.3,nt,nt
COc1ccc(-c2c3c(=O)n(C)c(=O)n(C)c3cn2-c2cccc(N)c2)cc1,1.9,-6.6,1.8,-7.5,-1.2,nt,nt
COC(=O)c1cc2sccc2n1CC(=O)Nc1cccc(SC)c1,-6.9,-4.7,5.9,44.9*,-0.1,0.7,3.9%
Cc1ccc(C)c(S(=O)(=O)C(C#N)c2nc3ccccc3nc2N2CCCC2)c1 (stereo not drawn),-1.6,-8.1,34.4*,-1.7,27.4,-6.3,?
CCN(CC)C(=O)c1cc2c(=O)c3cc(Cl)ccc3oc2nc1C,-3.8,-17.8,3.5,72.6*,-2.0,-0.1,-0.7%
O=C(c1ccc(Br)cc1)N1CCCC1,-2.3,-1.7,1.0,-3.5,-0.1,nt,nt
Cn1c2cc(C(=O)O)sc2c2cnn(Cc3ccccc3F)c(=O)c21,13.7,7.1,-0.8,6.1,1.2,nt,nt
O=C1CC(c2ccco2)Cc2nc(Nc3ccc(F)cc3)ncc21 (stereo not drawn),-2.0,-15.1,1.5,2.6,-0.8,nt,nt
Cc1nn(CCCC(=O)Nc2ccccn2)c(C)c1[N+](=O)[O-],-0.1,17.0,2.2,47.2*,0.0,-4.0,1.0%
COc1cc(NC(=O)CN(c2ccc(C)cc2)S(=O)(=O)c2cccc3nonc23)cc(OC)c1,1.8,13.3,0.8,2.9,0.3,nt,nt
Cc1cccc(N2CCN(C(=O)COc3cc4oc(=O)cc(C)c4cc3Cl)CC2)c1C,10.0,8.3,-0.1,69.7*,-0.3,0.3,0.4%
CC(=O)c1cccc(NC(=O)COC(=O)COc2c(Cl)cc(Cl)c3ccc(C)nc23)c1,-5.7,-10.8,0.1,0.0,-0.1,nt,nt
Cc1ccc(NC(=O)C2CC(=O)n3c(nc4ccccc43)N2)cc1Cl (stereo not drawn),-8.5,26.3,3.0,44.5*,1.3,-1.5,1.8%

# Source: PubChem
